A short description of experiment [1]: qHTS assay to identify small molecule agonists of the vitamin D receptor (VDR) signaling pathway - cell viability counter screen (AID 743224). Note: nearly all actives have a fitted effect of over 50% in size. Note: potency is the fitted concentration of half-maximal effect. The procedure, abridged: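 Luminescence from CellTiter-Glo, read after 30 min at room temperature, reports viability of VDR-bla cells treated with compounds for 16 h at 37C in the wells used for the beta-lactamase FRET read.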
(qHTS replaces the single test concentration by a dilution series.)

The nature of experiment [2]: qHTS assay to identify small molecule antagonists of the vitamin D receptor (VDR) signaling pathway - cell viability counter screen (AID 743225). Note: nearly all actives have a fitted effect of over 50% in size. Summed up: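 Read-out: CellTiter-Glo luminescence measured 30 min after reagent addition at room temperature. Cells were VDR-bla HEK 293T exposed 16 h at 37C, 5% CO2, to compound with 3 nM final calcitriol agonist.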
The nature of experiment [3]: qHTS assay to identify small molecule agonists of the NFkB signaling pathway (AID 1159509; active = well fitted curve in the direction sought with a large enough effect in the signal ratio in the repeat runs, not every such curve was filed as active; the % refers to the signal ratio; note: series mostly up to about 61 µM). Summed up:
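NFkB-bla ME-180 cells carry a beta-lactamase reporter under an NF-kB response element. They were plated overnight, then exposed to compounds for 5 h at 37 C. Read-out is LiveBLAzer FRET after 1.5 hr at room temperature (405 nm excitation; 460/530 nm emission).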

A short description of experiment [4]: qHTS assay to identify small molecule agonists of the NFkB signaling pathway - cell viability counter screen (AID 1159515; calls by dose curve; note: series mostly up to about 61 µM; nearly all actives have a fitted effect of over 55% in size). Summed up: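 Luminescence from CellTiter-Glo (30 min, room temperature) gives viability, measured in the same wells as the beta-lactamase reporter read. Cells were NFkB-bla ME-180, 2,000 per well, treated 5 hr with compounds.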
Experiment [5] is described as follows: qHTS assay to identify small molecule agonists of the endoplasmic reticulum stress response signaling pathway (AID 1159516; active = well fitted activation curve with a large enough effect in the signal ratio in the repeat runs, not every such curve was filed as active; the % refers to the signal ratio). The procedure, abridged:
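Read-out is beta-lactamase cleavage of a FRET substrate (405 nm excitation; 460 and 530 nm emissions) in ESRE-bla HeLa cells after a 5 hr compound exposure at 37 C. Substrate incubation ran 2 hr at room temperature.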

Experiment [6] can be described thus: qHTS assay to identify small molecule agonists of the endoplasmic reticulum stress response signaling pathway - cell viability counter screen (AID 1159517; calls by dose curve;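 note: HeLa cells carrying an ER stress response element beta-lactamase reporter; series mostly up to about 61 µM; nearly all actives have a fitted effect of over 50% in size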). The procedure, abridged: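 ESRE-bla HeLa cells, 1,500 per well, seeded overnight then treated with compounds for 5 hr at 37 C. After the beta-lactamase read, viability in the same wells is measured by CellTiter-Glo luminescence after 30 min at room temperature.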

Experiment [7] has as its target Nuclear receptor ROR-gamma (Homo sapiens) (UniProt P51449). Kind of experiment: qHTS assay to identify small molecule antagonists of the retinoid-related orphan receptor gamma (ROR-gamma) signaling pathway (AID 1159521; note: nearly all actives have a fitted effect of over 50% in size; note: potency is the fitted concentration of half-maximal effect). Summed up:
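CHO Tet-on RORγ, RORE-luc reporter. Cpd 2 h pre-incubation, then dox hyclate 1 uM final, 16 h, 37 C/5% CO2. ONE-Glo luminescence; decrease = antagonist.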

Experiment [8] is described as follows: qHTS assay to identify small molecule agonists of the AP-1 signaling pathway - cell viability counter screen (AID 1159525; calls by dose curve; note: nearly all actives have a fitted effect of over 55% in size). Summed up:
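AP-1-bla ME-180 cells in Opti-MEM with 0.5% dialyzed FBS, compound exposure 5 h at 37 C in 15-point titration. Viability read in the same wells as ATP content by CellTiter-Glo luminescence, normalised to tetra-n-octylammonium bromide and DMSO controls.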

Experiment [9] in a line: qHTS assay to identify small molecule agonists of the AP-1 signaling pathway (AID 1159526; calls by dose curve).
The target in experiment [10] is Retinoic acid receptor RXR-alpha (Homo sapiens) (UniProt P19793). The experiment can be described thus: qHTS assay to identify small molecule agonists of the RXR signaling pathway (AID 1159527; calls by dose curve; note: nearly all actives have a fitted effect of over 35% in size). The procedure, abridged:
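Read-out: beta-lactamase FRET ratio (405 nm excitation, 460 and 530 nm emission) after 2 hr substrate loading at room temperature. Cells were RXR-alpha-UAS-bla HEK 293T treated with compounds for 16 hr in 2% charcoal-stripped FBS medium.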

A short description of experiment [11]: qHTS assay to identify small molecule agonists of the RXR signaling pathway - cell viability counter screen (AID 1159529). The procedure, abridged: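 HEK 293T RXRa-bla cells, 2% CS-FBS; 5 h settle; cpd 16 h 37 C, 5% CO2; CellTiter-Glo 30 min RT, luminescence. Tetraoctyl ammonium bromide as positive control.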
A short description of experiment [12]: qHTS assay to identify small molecule antagonists of the retinoid acid receptor (RAR) signaling pathway - cell viability counter screen (AID 1159551). Note: nearly all actives have a fitted effect of over 35% in size. Summed up:
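Luminescent ATP quantitation (CellTiter-Glo) gave cell viability in C3RL4 cells exposed to test chemicals for 6 h at 37 C alongside 1 uM final retinol.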

A short description of experiment [13]: qHTS assay to identify small molecule antagonists of the retinoic acid receptor (RAR) signaling pathway (AID 1159552; note: nearly all actives have a fitted effect of over 50% in size). Summed up:
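Cells of the C3RL4 line were seeded, incubated overnight, then dosed with compounds in DMSO followed immediately by retinol (1 uM final). Six hours later luciferase detection reagent went in; signal was measured after 30 min at RT.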

Experiment [14] is described as follows: qHTS assay to identify small molecule agonists of the retinoic acid receptor (RAR) signaling pathway (AID 1159553). Note: potency is the fitted concentration of half-maximal effect. The procedure, abridged: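 Luminescence from a RARE-driven luciferase reporter in C3RL4 cells served as the read-out, measured after 30 min with detection reagent at room temperature. Compounds in DMSO were applied for 6 hr at 37 C following overnight seeding.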

Experiment [15] in a line: qHTS assay to identify small molecule agonists of the estrogen related receptor (ERR) signaling pathway (AID 1224820). The procedure, abridged:
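ERR reporter cell line (from NTP), 2,000 cells/well, incubated 6 h before compound addition, then 18 h at 37 C. Luminescence measured 30 min after One-Glo reagent at room temperature.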

In experiment [16] the test system is estrogen-related receptor alpha (ERRalpha) with PGC-1alpha coactivator, human. Kind of experiment: qHTS assay to identify small molecule antagonists of the estrogen related receptor signaling pathway with the pleiotropic PPARgamma coactivator (PGC) (AID 1224821; calls by dose curve). The procedure, abridged:
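PGC/ERR reporter cell line, plated 6 h before compound addition, then exposed 18 h at 37 °C. Luciferase activity read by luminescence 30 min after One-Glo addition; decrease indicates antagonism.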

A short description of experiment [17]: qHTS assay to identify small molecule antagonists of the retinoid-related orphan receptor gamma (ROR-gamma) signaling pathway - cell viability counter screen (AID 1159520). Note: nearly all actives have a fitted effect of over 50% in size. Summed up:
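Tet-on ROR gamma CHO cells were given compounds for 2 hr, then doxycycline hyclate at 1 uM final, and incubated 16 hr at 37 C. Viability was measured as ATP content by CellTiter-Glo luminescence.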

“And” between values parts separate entries of the source, which are not always exact repeats. Equal values may be shown once. Results filed as inconclusive are left out. The source holds several records for some structures; these can differ, active in one and inactive in another. The source made the active and inactive calls. Unless noted, calls come from the whole dose curve; as a rule, active = well fitted curve in the direction sought with a large enough effect in the repeat runs; inconclusive = weak or mixed curves; inactive = no such curve, though single readings can be large; an effect the other way counts as inactive or inconclusive.

Chain of Retinoic acid receptor RXR-alpha (Homo sapiens) (P19793 whole entry, looked up): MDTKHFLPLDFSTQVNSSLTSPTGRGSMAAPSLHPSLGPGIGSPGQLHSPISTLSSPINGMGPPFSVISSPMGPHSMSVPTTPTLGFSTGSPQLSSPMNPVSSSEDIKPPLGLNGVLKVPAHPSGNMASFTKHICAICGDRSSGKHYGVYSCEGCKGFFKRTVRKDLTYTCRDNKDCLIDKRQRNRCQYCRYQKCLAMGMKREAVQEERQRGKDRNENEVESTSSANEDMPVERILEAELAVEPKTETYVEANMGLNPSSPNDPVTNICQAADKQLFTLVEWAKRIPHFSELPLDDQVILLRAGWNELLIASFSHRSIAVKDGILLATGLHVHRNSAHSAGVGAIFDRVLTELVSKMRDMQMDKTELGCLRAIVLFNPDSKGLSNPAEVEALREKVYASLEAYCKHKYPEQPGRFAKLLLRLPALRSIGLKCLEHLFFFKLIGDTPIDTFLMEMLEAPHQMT

On to `NC(=O)/N=N/C(N)=O`, for which the Potency result in [1], in experiment [2], in experiment [6], in experiment [7], in experiment [8] and in experiment [9] was “inactive” in each case. In addition, the Potency entry in experiment [10], in experiment [11], in experiment [12], in experiment [13] and in experiment [14] was “inactive” in each case. The call in experiment [3], in experiment [4] and in [5] was inactive.
Turning to `Cc1ccc(C(=O)O)o1`, the Potency entry in experiment [1], in [6], in experiment [7], in experiment [8], in experiment [9] and in [11] was “inactive” each time. Besides, the Potency result in [12] was “inactive”. Also, the outcome in experiment [3], in [4] and in experiment [5] was inactive.
Regarding `C[C@@H]1O[C@@H](OC[C@H]2O[C@@H](Oc3c(-c4ccc(O)c(O)c4)oc4cc(O)cc(O)c4c3=O)[C@H](O)[C@@H](O)[C@@H]2O)[C@H](O)[C@H](O)[C@H]1O`, the Potency entry in experiment [1], in experiment [2], in experiment [6], in experiment [7], in experiment [8] and in experiment [9] was “inactive” each time. The Potency entry in [10], in experiment [11], in [12], in experiment [13] and in [14] was “inactive” in each case. Also, the outcome in experiment [3], in experiment [4] and in [5] was inactive.
On to `Oc1ccc(OCc2ccccc2)cc1`, for which the Potency entry in experiment [1], in experiment [2], in experiment [6], in experiment [7], in [8] and in experiment [9] was “inactive” throughout. Further, the Potency result in experiment [10], in experiment [11], in experiment [12] and in [13] was “inactive” throughout. The call in experiment [3], in experiment [4] and in experiment [5] was inactive. Further, the Potency in experiment [14] was 4.24 µM (active) and inactive.
As to `CCCCC(CC)C(=O)OCCOCCOCCOC(=O)C(CC)CCCC` (configuration not stated), the Potency result in experiment [1], in [2], in experiment [6], in [7], in [8] and in experiment [9] was “inactive” throughout. Moreover, the Potency entry in experiment [10], in experiment [11], in [12], in experiment [13] and in experiment [14] was “inactive” each time. Further, the molecule was classed as inactive in [3], in [4] and in [5].
With `OCC#CCO`, the Potency entry in experiment [1], in experiment [2], in experiment [6], in experiment [7], in experiment [8] and in experiment [9] was “inactive” throughout. Further, the Potency result in experiment [10], in experiment [11], in experiment [12], in experiment [13] and in [14] was “inactive” throughout. The molecule was classed as inactive in experiment [3] and in experiment [4].
For the molecule `Cc1cc(O)c2c(c1)C(=O)c1cc(O)cc(O)c1C2=O`, the Potency in [1] was 24 µM (active) and inactive; in [14], 9.47 µM (active). Moreover, the Potency result in experiment [2], in experiment [6], in [7], in [8], in [10] and in [11] was “inactive” throughout. Also, the Potency entry in [12], in experiment [13], in experiment [15] and in [16] was “inactive” each time. Besides, the molecule was classed as inactive in experiment [3], in experiment [4] and in [5].
On to `CC1COc2ccccc2N1C(=O)C(Cl)Cl` (configuration not stated), for which the Potency entry in [1], in [6], in [17], in [8], in experiment [9] and in experiment [11] was “inactive” throughout. Also, the Potency entry in [12] was “inactive”. Besides, the result in experiment [3] and in experiment [4] was inactive. Besides, the Potency in experiment [7] is 61 µM (active) and 48.5 µM (active).
`O=Nc1ccc(O)cc1`: the Potency result in experiment [1], in experiment [2], in experiment [6], in experiment [7], in experiment [8] and in experiment [9] was “inactive” in each case. Also, the Potency result in [10], in experiment [11], in experiment [12], in experiment [13] and in experiment [14] was “inactive” in each case. For the same molecule, the molecule was classed as inactive in [3], in experiment [4] and in experiment [5].
As for `CCCCNC(N)=O`, the Potency result in experiment [1], in experiment [2], in experiment [6], in experiment [7], in experiment [8] and in experiment [9] was “inactive” in each case. The Potency entry in [10], in experiment [11], in experiment [12], in experiment [13] and in experiment [14] was “inactive” throughout. The result in [3], in experiment [4] and in [5] was inactive.

For the origin of these results see PubChem BioAssay (Tox21).
